Results reported in PubChem BioAssay AID504941 (Broad Institute, 2011).
The campaign covered roughly 1,200 compounds. About 170 (14%) were called active. The rule behind the calls is not given here. The list is a sample of the results. Measured potencies and affinities stand elsewhere.

Assay: E. coli Tat export inhibitors, dose response, cherry-pick, set 2, plate reader (AID 504941)
Details: E. coli Tat transport reporter; series mostly up to 38 µM; activity change, negative = inhibition: at the top concentration

Activity change, negative = inhibition, inactive:
COc1cccc(COC(=O)C2CC(=O)N(Cc3ccco3)C2)c1OC (stereo not given) -18.3%
CCc1ccc2c(CSc3nnnn3C)cc(=O)oc2c1 1.88%
O=c1[nH]c(N2CCCCC2)nc2c1CCCC2 22.6%
S=c1nc(-c2ccccc2Br)[nH][nH]1 3.19%
CCOC(=O)N1CCN(c2ccc(C(=O)CC)cc2F)CC1 -16.3%
CN(C)c1nc(SCC#N)nc(N2CCOCC2)n1 -12.4%
CCCC(=O)NC1=C(C#N)C2(CCCC2)Cc2ccccc21 21.4%
c1ccc(CC2=NCCN2)cc1 27.8%
O=S(=O)(/N=C(/Nc1ccccc1)c1ccccc1)c1cccs1 16%
O=C(Nc1cccc(NC(=O)c2ccco2)c1)c1ccccc1 -7.6%
N#Cc1ccccc1CSc1ccccn1 -4.99%
O=C1CCCN1Cc1ccccc1 3.9%
COc1ccc(Cl)cc1S(=O)(=O)Nc1noc2ccccc12 -10.8%
Nc1ccccc1C(=O)NCC1(c2ccccc2)CCCC1 -13.6%
Cc1ccccc1Nc1nnc(C)c(=O)[nH]1 -11.2%
Cc1ccc(C(=O)N2CCCC(CCC(=O)NCc3ccc(F)c(F)c3)C2)cn1 (stereo not given) -11.3%
CCCc1cc(=O)oc2cc(OCC(=O)N(C)C)c(Cl)cc12 13.6%
C#CCNC(=O)C1=C[C@H](c2csc3ccccc23)[C@@H](CCCO)[C@H](OCC)O1 3.86%
COc1cc(OC)cc(C(=O)N(CN2CCCC2=O)c2ccccc2OC)c1 -1.04%
CCOCCCNC(=S)NCCNc1nc2ccc(C)cc2cc1C#N -5.46%
Cc1ccsc1C1C(C#N)=C(N)OC2=C1C(=O)CC(C)C2 (stereo not given) 11.4%
CC(=O)N(Cc1ccc(F)cc1)c1cccc(C)c1C -14.8%
Cc1ccc(NC(=O)C(c2ccc(Cl)cc2)N2CCCCC2)cc1 (stereo not given) -1.59%
Cc1cc(C(=O)N2CCN(c3ccccc3)CC2)no1 3.1%
Cc1cc(C)n2nc(SC(C)C(=O)N3CC(C)OC(C)C3)nc2n1 (stereo not given) -4.69%
CC1=C(C#N)C(c2cn(-c3ccccc3)nc2-c2cccs2)C(C#N)=C(C)N1 24.9%
Cc1nc2ncnn2c(C)c1CCC(=O)N1CCCCC1 4.61%
CCNC(=O)OCC12CC3CC(CC(C3)C1)C2 2.46%
CCOc1ccccc1NC(=O)NCc1ccc2c(c1)OCO2 21.1%
O=C1CN(C(=O)COC(=O)c2cc(S(=O)(=O)N3CCOCC3)ccc2Cl)c2ccccc2N1 15.5%
Cc1ccc(-c2n[nH]c3c2C(c2ccccc2)N(c2ccc(C(=O)O)cc2)C3=O)cc1 (stereo not given) -5.26%
COc1ccc(CN2CCN(C(=O)C3CCC(CNS(=O)(=O)c4ccccc4)CC3)CC2)c(OC)c1OC (stereo not given) 6.45%
Cc1nn(-c2ccccc2)c2nc3c(cc12)C(=O)CCC3 16.6%
COc1ccc(-n2c(Cc3cccn3C)nnc2SCC(=O)Nc2ccc(C(C)=O)cc2)cc1 17.2%
CC(=O)c1ccc(NC(=O)CSc2nc(N3CCOCC3)nc(N3CCOCC3)n2)cc1 -10.8%
Cc1ccc(-c2nc3ccccc3s2)cc1NC(=S)NC(=O)c1cccc2ccccc12 9.11%
COc1ccc(-c2nc3ccccc3o2)cc1NC(=O)c1ccc(Br)o1 9.12%
Cc1cc(NC(=O)C2CC2)ccc1NC(=O)c1cccs1 2.3%
CC1=NN(c2ccccc2)C(=O)C1c1ccccc1 (stereo not given) 23.5%
O=C(NCCOC(=O)c1cccs1)c1cccnc1 -2.94%
CCOC(=O)CNS(=O)(=O)Cc1ccccc1 7.82%
CCOC(=O)CNC(=O)c1ccccc1 4.19%
Cc1cc2ncn(CCOc3ccccc3)c2cc1C -9.86%
COc1ccc(/C=C(/NC(=O)c2cccc([N+](=O)[O-])c2)C(=O)O)cc1OC 2.13%
CC(C)(C)OC(=O)N(CCc1ccccc1)Cc1cccc(OCc2cccc(NC(=O)/C=C/c3ccccc3)c2)c1 23.8%
O=C(Nc1cccnc1Cl)c1noc2c1CCc1ccccc1-2 -13.1%
Cc1ccc(CN(C(=O)c2sc3ccccc3c2Cl)C2CCS(=O)(=O)C2)cc1 (stereo not given) 5.46%
COc1ccccc1-n1nc(C(=O)Nc2ccc3c(c2)OCO3)c2ccccc2c1=O 26.9%
C=CCNC(=O)c1ccccc1NC(=O)Nc1ccccc1 9.76%
COCCN(C(=S)Nc1c(C)cc(C)cc1C)C(C)c1cccnc1 (stereo not given) 6.68%
CCOCCCNC(=O)c1ccc(Cn2c(=S)[nH]c3c([nH]c4ccc(OC)cc43)c2=O)cc1 25.4%
CCOC(=O)Cc1c[nH]c2ccc([N+](=O)[O-])cc12 2.39%
O=C(/C=C/c1ccccc1)Nc1cc(S(=O)(=O)N2CCOCC2)ccc1N1CCCC1 12.8%
COc1ccc(N=C2SC(C(=O)O)CC(=O)N2Cc2ccc(OC)c(OC)c2)cc1 (stereo not given) 2.87%
CNC(=O)C1CCN(S(=O)(=O)c2c(C)noc2/C=C/c2cccc(OC)c2)CC1 22.2%
COc1cc(/C=N/NC(=O)c2ccccn2)ccc1OC(=O)c1ccc(Br)cc1 31.3%
COc1ccc([N+](=O)[O-])cc1/C=N/NC(=O)Cc1ccccc1 10.8%
C=CCNC(=S)Nc1cccc2[nH]ncc12 4.33%
O=C(O)c1cn(-c2ccc(F)cc2)c2cc(N3CCNCC3)c(F)cc2c1=O -53.8%
CN1C2CCC1CC(NS(=O)(=O)c1cc(Cl)c(Cl)cc1Cl)C2 (stereo not given) 15.7%
CCCCSc1nc2c(c(=O)[nH]c(=O)n2C)n1CCc1ccccc1 -19.5%
O=C(CCc1nc2ccccc2c(=O)[nH]1)OCC(=O)c1cccc(Cl)c1 -12.3%
CCOc1ccc(S(=O)(=O)N2CCCCC2)cc1NC(=O)CN1C(=O)NC(CC)(c2ccccc2)C1=O (stereo not given) -7.52%
COc1ccc(S(=O)(=O)N2CCOCC2)cc1NC(=O)c1ccc2c(c1)OCO2 -13.2%
Cc1c(C)c2c(C)nn(-c3ccccc3)c2[nH]c1=O -0.775%
CC(C)(C)c1nn2cnnc2n(/N=C/c2cccc3ccccc23)c1=O 24.3%
CCOC(=O)c1c(N/C=C(\C#N)c2nc(-c3ccc(OC(C)=O)cc3)cs2)sc2c1CCC2 12.3%
CCc1nc2cc3sc(CC)nc3cc2s1 15.8%
Cc1ccc(C(=O)Nc2nc(C)c(C(=O)Nc3ccc4c(c3)CCC4)s2)cc1 15.6%
CC(C)c1ccc(NC(=O)c2snc3ccc(Cl)cc23)cc1 -3.4%
Cc1ccc[n+](CC(=O)c2cc3ccccc3oc2=O)c1 3.31%
Cc1nc2scc(-c3ccccc3)c2c(=O)n1/N=C/c1ccco1 11.6%
Cc1ccc(-n2c3nc(=O)[nH]c(=O)c-3cc3c(C)nn(-c4ccccc4)c32)c(C)c1 11.6%
COc1ccc(-c2noc(CSc3nnc(-c4ccncc4)n3-c3ccc(F)cc3)n2)cc1OC -7.91%
CCCCc1c(O)nc(SCC(=O)c2ccccc2)[nH]c1=O 3.64%
CCN(CC)CCCn1c(C)cc2c(c1=O)C(c1cccc(Cl)c1)C(C#N)=C(N)O2 (stereo not given) 17.9%
Cc1ccc(NC(=O)CN2CCN(c3ccccn3)CC2)c(Cl)c1 12.6%
Cc1cc(Cl)ccc1NC(=O)CN1CCCC1 -11.6%
O=C(CCCn1c(=O)[nH]c2ccsc2c1=O)N1CCCCC1 -18.6%
CC(C)OC(=O)Cn1c(=O)oc2ccccc21 -1.58%
O=C(C1CC(=O)N(C2CCCC2)C1)N1CCN(c2ccc(F)cc2)CC1 (stereo not given) -6.74%
Nc1nc2ccc([N+](=O)[O-])c(N)c2s1 15.8%
CCCn1c(=N)c(S(=O)(=O)c2ccc(F)cc2)cc2c(=O)n3cccc(C)c3nc21 -9.12%
CC(C)c1cc(C(N)=O)c(NC(=O)c2cccc(COc3ccc(Cl)cc3)c2)s1 10.4%
CCn1nc(-c2ccccc2)c2nc3ccccc3nc21 27.2%
C=C1CSc2nc(=O)c3c4c(sc3n21)CCCC4 7.3%
COc1ccc(C(CNC(=O)c2cc(SC)ccc2Cl)N(C)C)cc1 (stereo not given) 0.77%
O=c1/c(=C/c2ccc(O)c([N+](=O)[O-])c2)sc2nc3ccccc3n12 4.56%
CCn1cc(C(=O)O)c(=O)c2cc(F)c(N3CCN(C(=S)NC(=O)c4ccc(F)c(F)c4)CC3)cc21 422%
Cc1ccnc(NC(c2cccnc2)c2ccc3cccnc3c2O)c1 (stereo not given) 1.66%
Oc1c(Br)cc(C2N=C(c3ccccc3)NO2)cc1Br (stereo not given) 13.5%
CCOC(=O)C1(c2nc(N)cs2)COC(=O)C1 (stereo not given) 8.65%
COc1ccccc1-c1ccc(=O)n(CC(=O)Nc2ccc(C(=O)N3CCCC3)cc2)n1 -4.17%
O=C(c1ccccc1)N1CCN(c2nc3ccc([N+](=O)[O-])cc3s2)CC1 8.95%
Nc1nc(NCC2CCCO2)nc(Nc2cccc(Cl)c2)c1[N+](=O)[O-] (stereo not given) -1.52%
COc1ccc(CNC(=O)Cn2nnc(-c3ccc(NC(=O)C4CCCCC4)cc3)n2)cc1 11.5%
Cc1ccc(NC(=O)c2ncn(CCCNCc3ccccn3)n2)cc1C 7.97%
O=C(NCc1cccs1)Nc1cccc(Cl)c1 -9.39%
COc1ccc(CCNC(=O)CN2CCOc3ccccc32)cc1OC 15.9%
COc1ccc(N2CCN(C3CC(=O)N(c4ccc5c(c4)OCCO5)C3=O)CC2)cc1 (stereo not given) 31.4%
Cc1ccc(O)c(C(=O)c2coc(=N)c(C(=O)NC(C)C)c2)c1 -5.5%
C=CCNc1ccccc1S(=O)(=O)NCc1ccccc1 15.6%
O=C(Nc1ccc(Oc2ccccc2)nc1)C1CCCCN1Cc1ccc(OCCO)cc1 (stereo not given) 1.23%
CCOc1ccc(Nc2nc3c(c(=O)[nH]2)CCCC3)cc1 4.88%
COc1ccc(/C=C/C(=O)Nc2ccccc2C(=O)O)cc1OC 1.99%
NS(=O)(=O)c1ccc(CCNC(=O)Cc2ccc(S(=O)(=O)N3CCCC3)s2)cc1 -6%
CC1COc2c(N3CCN(C)CC3)c(F)cc3c(=O)c(C(=O)O)cn1c23 (stereo not given) -81.4%
CCn1cc(C(=O)O)c(=O)c2cc(F)c(N3CCN(C)CC3)cc21 -89.3%
O=C(NC(Cc1ccccc1)c1nc2ccccc2[nH]1)c1ccc(Cl)c([N+](=O)[O-])c1 (stereo not given) -0.833%
CCOC(=O)c1c(C)[nH]c(C(=O)N(C)Cc2cccc(OC)c2OC)c1C -7.53%
